High-throughput results: PubChem, Broad Institute
Tgondii IFNg – inhibitors of Toxoplasma gondii growth with IFN-gamma; 69,000 tested, 3.8% active; Toxoplasma gondii growth in IFN-gamma-treated host cells; hits give low values; activity change, negative = inhibition, % (no concentration beside the values); in the data active = activity change below about -70%, passing the limit was not always enough;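 also: host cells are HeLa cells infected with Toxoplasma gondii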
Each line names hits and unclear results; the compound was inactive in the other large screens; ! = a repeat was not active. This is one part of a sample in which hits are shown more often than they occur.

CN(C)C(=O)c1cccc(-c2ccc(C3[C@H]4CNC[C@@H]3N4S(=O)(=O)Cc3ccccc3)cc2)c1 (some centres undefined)	none
CC(=O)Nc1ccc(S(=O)(=O)N2CCC(Cc3cc(N)nc(C)n3)CC2)cc1	none
O=C(Nc1c(C(=O)NCc2cccnc2)[nH]c2ccccc12)c1ccc(Cl)cc1	none
O=C(CN1C(=O)CCc2cc(S(=O)(=O)N3CCCC3)ccc21)NCc1ccc(F)cc1	none
CC(C)c1nn(C)c2c1C(c1nc(-c3ccc(Cl)cc3)no1)CC(=O)N2 (centres undefined)	Tgondii IFNg -85.2
CCc1ccccc1NC(=O)C1=C(C)C(=O)OC12CCN(CC)CC2	none
Cc1cccc(N2CCc3c(COCCN(C)C)cncc3C2)n1	none
COc1ccc2c3c(n(C)c2c1)[C@@H](CO)N(C(=O)CC1CC1)CC31CN(C(=O)NC(C)C)C1	none
C[C@]12CC[C@@H]3c4ccc(O)cc4CC[C@H]3[C@@H]1CC[C@@H]2OC(=O)CCC(=O)O	none
CC(C)NC(=O)CN1C(=O)CCc2cc(S(=O)(=O)N3CCCCC3C)ccc21 (centres undefined)	none
CCC/C=C/c1ccccc1C(=O)NCC	none
COc1ccc(CCN2CCC(Nc3nc4ccccc4n3Cc3ccc(F)cc3)CC2)cc1	Tgondii IFNg -92!
Cc1cc(C(=O)NCc2csc(-c3ncccn3)n2)c2cccc(C)c2n1	none
Cc1nn(C)c(C)c1-c1ccc(=O)n(CC(=O)NCc2cccc(Cl)c2)n1	none
Cc1ccc(NC(=O)c2nnn(Cc3nc(-c4ccc(OC(C)C)cc4)oc3C)c2C)cc1Cl	none
Cc1ccccc1-c1nc(CN2CCN(C(=O)Nc3ccccc3)CC2)c(C)o1	none
CCN1c2cc(C)ccc2-n2cccc2C12CCN(S(=O)(=O)c1cccc(Cl)c1)CC2	Tgondii IFNg -84
COc1ccccc1-n1ccnc1-c1ccc(OCC(N)=O)cc1	none
O=C(CCc1c[nH]c2ccccc12)N1CCN(c2cc(-c3cccnc3)[nH]n2)CC1	none
CC(C)Cc1cc(C(=O)N2CCC(Oc3ncccn3)CC2)n[nH]1	none
COCCc1ncc(CN2CCCN(c3ccc(F)cc3)CC2)cn1	none
Cc1noc(C[C@@H]2C[C@@H]3CN(S(C)(=O)=O)C[C@@H]3O2)n1	none
Cc1cccc(C2(O)C(=O)N(Cc3nc(-c4ccccc4)oc3C)c3ccccc32)c1 (centres undefined)	none
C[C@@H]1CCCCO[C@H](CN(C)Cc2ccncc2)[C@H](C)CN([C@@H](C)CO)C(=O)c2cc(NS(=O)(=O)c3ccc(Cl)cc3)ccc2O1	none
Cc1onc(C(C)C)c1C(=O)N1CCC(c2cc(C(F)(F)F)c3c(N)[nH]nc3n2)CC1	Tgondii IFNg -75
COC(=O)Nc1nc2ccc(C(=O)c3ccccc3)cc2[nH]1	Tgondii IFNg -79
COc1ccc(C2CC(=O)c3cnn(-c4nc5ccccc5s4)c3C2)cc1 (centres undefined)	none
CN(C)CC1(O)CCN(C(=O)CCc2c[nH]c3ccccc23)C1 (centres undefined)	none
CN1CCN(c2ncccc2CNC(=O)COCC2CCCO2)CC1 (centres undefined)	none
COC(=O)c1c(NCCc2c[nH]c3ccccc23)c2cc(F)ccc2[nH]c1=O	Tgondii IFNg -99
COC(=O)c1c(NCc2cccc(OC)c2)c2cccc(Cl)c2[nH]c1=O	none
COc1cc(S(=O)(=O)NCCc2ccccc2)ccc1-n1cnnn1	none
COc1ccc(-n2c(=O)c(C(=O)NC3CCCC3)c(O)c3cccnc32)cc1	none
CCOc1ccc(CC(=O)NCCc2sc(-c3ccc(F)cc3)nc2C)cc1	Tgondii IFNg -93
COCCN1CCOCC12CCN(Cc1ccn[nH]1)CC2	none
CCCCOc1ccc(CNC(=O)c2ccc(-c3nc(CN4CCc5ccccc54)c(C)o3)cc2)cc1	Tgondii IFNg -94
Cc1nc2sccn2c(=O)c1CCN1CCC(=C(c2ccc(F)cc2)c2ccc(F)cc2)CC1	Tgondii IFNg -77.1!
c1ccc(COC2CCN(Cc3cnc(-c4ccco4)nc3)CC2)cc1	none
COCCN1C[C@H]2[C@H](OC)CCN(S(=O)(=O)c3cn(C)cn3)[C@H]2C1	none
Cc1nnsc1CN(C)C(=O)c1cccc(-n2cccn2)c1	none
CC1CCN(S(=O)(=O)c2ccc3c(ccc(=O)n3CC(=O)Nc3ccc(F)c(Cl)c3)c2)CC1	none
Cc1cc(CN2CCN(c3c(Br)cnc4nc(-c5ccc(N6CCN(C)CC6)cc5)[nH]c34)CC2)no1	Tgondii IFNg -74
C[C@@H]1CN([C@H](C)CO)C(=O)c2cc(NS(=O)(=O)c3cccs3)ccc2O[C@@H](C)CCCCO[C@H]1CN(C)Cc1ccc(Cl)c(Cl)c1	none
Cc1noc2ncnc(SCC(=O)c3ccc(Cl)cc3)c12	none
CS(=O)(=O)N1CCC2(c3ccccc3)CCN(C(=O)C3CC3)CC12 (centres undefined)	none
CCOC(=O)N1CCC(NCCCC2CCOC2)CC1 (centres undefined)	none
Cc1oc(-c2ccccc2Cl)nc1Cn1c(C)nc2onc(C)c2c1=O	none
CN(C)Cc1nn(C)c2c1CN(S(=O)(=O)c1ccccc1F)C2	none
O=C(NCc1ccccc1)c1nc2c(s1)CCN(C(=O)c1ccncc1)CC2	Tgondii IFNg -74
Cc1cc2ccccc2n1CCNC(=O)c1cc2n(n1)CCCN(C)C2	none
OC1(c2ccc(Cl)c(C(F)(F)F)c2)CCN(CCCC(c2ccc(F)cc2)c2ccc(F)cc2)CC1	Tgondii IFNg -85!
CCc1nc(Cn2ccnc2-c2cnc(NC(C)C)nc2)no1	none
O=C(Nc1ccccc1)OCCCCCOC(=O)Nc1ccccc1	none
